# Experimental data reported in PubChem BioAssay (NCI).
# Compounds without any hit were thinned out: in the full panel of roughly 83,000, 20% have a hit.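 Activity criterion: percent growth below 10, measured after cells in 96-well plates were exposed to a single compound concentration for 48 hours.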 A number with no mark means an inactive call. The source made the active and inactive calls.
# Assays:
# Assay in all cases: NCI-60 one-dose screen, 48 h (100 = growth as untreated, 0 = no growth, -100 = all killed)
# Settings in all cases: 10 µM unless noted
# [1] = tested on: RPMI-8226 leukemia
# [2] = tested on: OVCAR-8 ovarian
# [3] = tested on: OVCAR-5 ovarian
# [4] = tested on: OVCAR-4 ovarian
# [5] = tested on: SK-OV-3 ovarian
# [6] = tested on: IGROV1 ovarian
# [7] = tested on: OVCAR-3 ovarian
# [8] = tested on: HS 578T breast
# [9] = tested on: NCI/ADR-RES ovarian
# [10] = tested on: SR leukemia
Structure (SMILES),growth [1],growth [2],growth [3],growth [4],growth [5],growth [6],growth [7],growth [8],growth [9],growth [10]
CC1(C)C2CCC1(C)C1(C2)OCCS1 (stereo not drawn),113%,101%,93.3%,101%,106%,104%,109%,102%,92.4%,
C/C(=N\O)c1ccccn1,,97.7%,106%,97.3%,109%,110%,106%,95.5%,100%,94.5%
CCOc1ccccc1NC(=O)CCl,,86.9%,124%,45.9%,109%,-12% (active),95.4%,94.9%,106%,74.8%
CCOC(=O)c1ccc(NC(C)=O)o1,,91.3%,,107%,92.1%,108%,113%,89.6%,97.5%,79.3%
S=C(NCc1ccccc1)N1CCC(CCCC2CCN(C(=S)NCc3ccccc3)CC2)CC1,,,121%,76.9%,100%,117%,95%,108%,99.3%,93.2%
CCOc1ccc2c(c1)c(C)cc(C)[n+]2CC,52.1%,62.4%,98.5%,58.8%,83.4%,82.3%,76.2%,104%,113%,
CCCCCCCCCCCCCC/C=C\C(CC(=O)O)C(=O)O (stereo not drawn),113%,103%,105%,112%,105%,117%,114%,127%,107%,
Clc1cccc(Cl)c1C1CSc2ccccc2N=C1c1ccccc1 (stereo not drawn),,,101%,73%,96.5%,91.8%,69.6%,88.1%,73.3%,-14% (active)
COC(=O)C1=C(C)C(=O)CC1,110%,109%,99.6%,119%,112%,112%,114%,104%,135%,
CC(CO)(CO)C(=O)O,97.2%,111%,98.2%,105%,105%,126%,106%,98.8%,103%,
NCC(O)C(O)C(O)C(O)CO (stereo not drawn),,100%,107%,103%,,101%,101%,97.1%,102%,96.6%
O=C(NCc1ccco1)Nc1cccc2c(NC(=O)NCc3ccco3)cccc12,,-73.4% [100 µM] (active),66.4% [100 µM],92.3% [100 µM],111% [100 µM],66.3% [100 µM],97.5% [100 µM],,103% [100 µM],69.4% [100 µM]
CC1CCC(C)(C)c2ccccc21 (stereo not drawn),,105%,92.4%,98.2%,101%,98.4%,114%,,101%,107%
COc1ccc(-c2csc(NC(=O)Nc3nc(-c4ccc(OC)cc4)cs3)n2)cc1,,70.3%,,79%,116%,92.4%,81.9%,105%,79.2%,60.2%
Nc1ncnc(Nc2ccccc2)n1,96.7%,106%,105%,109%,117%,102%,117%,102%,111%,
CCCCn1cnc2c(=O)[nH]cnc21,108%,115%,98.7%,113%,104%,115%,113%,115%,113%,
CC(=O)N(C(C)=O)c1ccc(C)cc1,115%,101%,94.2%,101%,109%,109%,112%,110%,96.6%,

Structure (SMILES),growth [1],growth [2],growth [3],growth [4],growth [5],growth [6],growth [7],growth [8],growth [9],growth [10]
C[C@H](CCC[C@H](C)OS(=O)(=O)c1ccccc1)OS(=O)(=O)c1ccccc1,121%,101%,115%,103%,101%,73%,109%,,116%,
NC(=S)N/N=C/c1ccc(OC(=O)COc2ccc(Cl)cc2)cn1,59.1%,23.9%,120%,59.2%,82.1%,46.5%,56.4%,114%,27.9%,
CCOC(=O)C1(N)CCCCC1,110%,107%,94.6%,121%,100%,85.4%,112%,88.6%,98.7%,
CCOC(=O)c1ccc(NC(=O)Nc2nccs2)cc1,6.43% (active),8.24% (active),25.9%,16.7%,10.8%,-16.2% (active),-48.8% (active),48.4%,-6.67% (active),
C=CCOc1ccc(Cl)cc1Cl,113%,119%,93.1%,106%,118%,116%,111%,113%,109%,
Cc1ccccc1CC(N)C(=O)O (stereo not drawn),109%,104%,116%,103%,104%,109%,104%,114%,114%,
O=CNCCc1ccccc1,102%,102%,97.7%,103%,97%,110%,115%,,106%,
O=C(O)C1CCCN1C(=O)OCc1ccccc1 (stereo not drawn),112%,94.8%,105%,122%,102%,104%,120%,100%,105%,
CC(=O)N=c1ccc2nc3c(cc(N)c4ccccc43)oc-2c1,-19.9% (active),-22.1% (active),-73.5% (active),-89.8% (active),80.1%,-81.7% (active),-82.8% (active),-27.7% (active),-6.88% (active),
ClCc1cccc2c(CCl)cccc12,31%,63.8%,114%,94.4%,83%,54.9%,62.7%,98.8%,69.2%,
O=C1C=C(c2ccccc2)C(O)(c2ccccc2)C1 (stereo not drawn),98.1%,106%,93.6%,95.7%,101%,107%,112%,109%,104%,
O=C(N/N=C\c1ccc(Cl)cc1Cl)c1ccncc1,91.5%,101%,105%,106%,117%,96.3%,113%,123%,102%,
CN(C)Cc1ccccn1,90.9%,101%,102%,106%,112%,102%,117%,114%,103%,
CCOC(=O)c1cc(C)[nH]c(=O)c1C#N,80.4%,108%,105%,107%,95.4%,118%,105%,107%,109%,
NC(=S)N/N=C/c1ccc(OC(=O)COc2ccccc2)cn1,55.2%,29.6%,120%,69.1%,90.4%,54.6%,60.2%,116%,26.8%,
O=S(=O)(O)c1cccc2cccnc12,107%,112%,106%,118%,114%,101%,95.3%,95.2%,106%,
